S1P4 antag: antagonists of human S1P4 receptor; O95977; S1P4-expressing cells, antagonist mode, reporter read-out; inhibition, % at 4.98 µM; 220,000 tested, 0.26% active; AID 1510; in the data active means inhibition above about 29%;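 further: 0% = wells stimulated with agonist and 100% = vehicle wells without agonist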
RAM network inh: yeast RAM network inhibition; S. cerevisiae dse1pr::URA3 reporter, 5-FOA growth OD615, 2 d; analog-sensitive cbk1-as2 kinase mutant strain; inhibition, % at 50 µM; 190,000 tested, 1.8% active;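 active means inhibition above a set limit, 3 SD over mean compound inhibition, cut at about 8.4% in these data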;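 further: 0% = DMSO-only wells with no growth and 100% = 10 µM 1-NA-PP1 full growth; inhibition rescues growth on 5-FOA so higher OD means more RAM inhibition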
KCC2 mod: KCC2 (human) Cl- transport modulation | Q9H2X9 | KCC2 cells, thallium flux FluoZin-2 fluorescence | B-score of Tl+ flux slope (higher = more flux/activation; lower = inhibition) at 10 µM | 190,000 tested, 2.2% active;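 active means thallium flux slope and its plate-corrected score both differing from the plate sample mean at a set confidence after two filtering rounds, in either direction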;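 further: slope of fluorescence scaled to starting intensity during 10 to 20 s after thallium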
ROMK mod: human ROMK K+ channel modulation, primary screen. P48048. Tet-inducible ROMK, thallium flux fluorescence; actives lie on both sides. B-score at 10 µM. 130,000 tested, 2% active. AID 1918;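 active means signal ratio slope over the read window, or its plate-corrected B-score, at least 3 SD from the plate mean, either direction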;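 further: B-score of the F/F0 ratio slope over 7 to 12 s after thallium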
S1P3 antagonist: S1P3 (human) receptor antagonism | Q99500 | CHO S1P3 NFAT-BLA reporter, FRET fluorescence, antagonist mode | inhibition, % at 4.98 µM | 170,000 tested, 0.27% active;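 active means inhibition above the plate cutoff, the mean inhibition of test wells on that plate plus 3 SD, cut at about 28% in these data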;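 further: cells challenged with S1P at its EC80 of 0.8 µM; blue over green emission ratio from cleaved BLA substrate after 4 h stimulation; 0% = S1P-stimulated wells and 100% = unstimulated DMSO-only wells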
S1P4 agonist: agonists of human S1P4 receptor; activation, % at 4.98 µM; O95977; S1P4-expressing cell line, agonist reporter assay; 220,000 tested, 0.35% active; AID 1509; in the data active means activation above about 11%;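 further: 0% = DMSO vehicle and 100% = reference agonist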
S1P4 ag conf: confirmation of human S1P4 receptor agonists; 740 tested, 7% active; activation, % at 4.98 µM; shares compounds with S1P4 agonist; S1P4 agonist cell-based reporter assay; in the data active means activation above about 12%;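 further: 0% = vehicle and 100% = full reference agonist response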
S1P1 agonist: counter-screen for S1P4 agonists: agonists of human S1P1; S1P1 agonist cell-based assay, activation; AID 1563; 740 tested, 4% active; activation, % at 4.98 µM; shares compounds with S1P4 agonist; in the data active means activation above about 21%;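 further: 0% = vehicle wells and 100% = reference agonist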
Target sequence (P21453 whole entry, looked up): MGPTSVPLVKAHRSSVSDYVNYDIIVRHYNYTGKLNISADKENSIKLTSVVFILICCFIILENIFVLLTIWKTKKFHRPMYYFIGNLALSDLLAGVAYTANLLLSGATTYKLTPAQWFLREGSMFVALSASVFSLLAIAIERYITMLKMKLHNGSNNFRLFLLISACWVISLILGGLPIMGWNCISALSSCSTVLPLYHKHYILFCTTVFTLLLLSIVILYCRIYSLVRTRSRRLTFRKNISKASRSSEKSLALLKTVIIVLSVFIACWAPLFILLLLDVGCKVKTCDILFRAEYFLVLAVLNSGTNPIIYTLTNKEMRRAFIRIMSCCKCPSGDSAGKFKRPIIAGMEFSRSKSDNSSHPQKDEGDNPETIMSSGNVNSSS
Active calls of the source: *; i = inactive; . = no result given. Most compounds without a hit are left out; they make up all but 5.1% or so of the library.

SMILES	S1P4 antag	RAM network inh	KCC2 mod	ROMK mod	S1P3 antagonist	S1P4 agonist	S1P4 ag conf	S1P1 agonist
Nc1nc(Nc2ccc(Cl)cc2Cl)nc(C(F)(F)F)n1	-9	5	-1.4	.	-9	30*	27*	-2
COc1ccccc1/C=C/C(=O)Nc1cccc(C(C)=O)c1	13	2	-0.74	-2.2	1	-1	.	.
CCN(c1ccccc1)S(=O)(=O)c1cc([N+](=O)[O-])ccc1N	-8	-1	-1.1	-0.61	-2	17*	19*	-5
COc1ccc(N(C(=O)CS(=O)CC(=O)Nc2ccc(F)cc2)C(C(=O)NC2CCCCC2)c2cccs2)cc1 (stereo not given)	-12	3	0.068	-0.21	-8	1	.	.
CC(=O)N(c1ccc(Cl)cc1)c1cn(C(C)=O)c2ccccc12	-8	2	0.3	0.12	-9	1	.	.
COc1ccccc1C(=O)C1CCCN(C(=O)c2cccc(-n3cccn3)c2)C1 (stereo not given)	-5	1	-2	.	-19	0	.	.
COCCCNC(=O)C1CCN(C(=O)Nc2ccc(Cl)cc2)CC1	-10	2	1.3	.	-22	61*	-2	-5
O=C(c1ccc(NS(=O)(=O)c2cccc3cccnc23)cc1)N1CCCCC1	5	1	0.043	-0.95	-11	23*	-1	-4
COc1ccc(C(=O)COC(=O)CCc2nc3ccccc3[nH]c2=O)cc1Br	-1	5	0.53	0.3	-18	1	.	.
CCOc1ccc(S(=O)(=O)n2c(C)nc3ccccc32)cc1	-4	1	0.55	.	-11	14*	-1	-7
COc1ccc(C2=NOC(C(=O)NC(C)(C)C)C2)cc1 (stereo not given)	-16	1	0.19	.	-5	23*	-2	-9
O=S(=O)(O)c1ccc(N=Nc2ccccc2)cc1	-4	.	-0.05	.	8	0	.	.
COc1cccc(NC(C(=O)Nc2cccc(C(C)=O)c2)c2ccccc2)c1 (stereo not given)	-15	4	0.44	-0.05	-6	14*	-2	2
Cc1ccc(S(=O)(=O)N2CCc3ccccc3C2CC(=O)O)cc1 (stereo not given)	9	.	-1.2	.	-19	26*	-2	-2
CC(C)c1ccc2[nH]c3nc(SCC(=O)N4CCOCC4)nnc3c2c1	-1	-1	0.72	-0.34	-10	0	.	.
COc1ccc(NC(=O)CSc2nc(C)cs2)c(OC)c1	5	-1	1.6	-0.12	-6	74*	-3	1
O=C(O)CCn1cc(/C=N/O)c(-c2cccc([N+](=O)[O-])c2)n1	-8	3	1.2	-0.037	20	-2	.	.
COCCn1c(=NC(=O)c2ccc3c(c2)OCCO3)sc2cc(S(N)(=O)=O)ccc21	-4	2	0.73	0.47	4	16*	-1	-6
COc1ccc(CCN/C=C2/CC(=O)NC2=O)cc1OC	5	1	.	0.11	-32	17*	-1	2
CCN(CC)c1ccc2c(C)c(Cl)c(=O)oc2c1	-4	-2	1.1	-1.8	6	16*	8	9
CN(c1nc2nonc2nc1NC1CC1)C1CCOC1 (stereo not given)	-5	3	0.19	1.1	5	12*	-2	5
O=C(CN1C(=O)COc2ccccc21)N1CCc2ccccc2C1	8	0	0.36	.	.	0	.	.
Cc1ccc2c(c1)C1CN(C)CCC1N2Sc1ccccc1[N+](=O)[O-] (stereo not given)	12	.	0.92	.	5	-1	.	.
O=C(O)c1ccc(N/N=C/c2ccc(-c3ccc(Cl)cc3Cl)o2)cc1	-10	.	-0.18	.	2	16*	7	26*
CCN(CC)C(=O)CSc1nc(-c2ccccc2)cc(=O)[nH]1	-13	1	.	-0.093	10	2	.	.
SMILES	S1P4 antag	RAM network inh	KCC2 mod	ROMK mod	S1P3 antagonist	S1P4 agonist	S1P4 ag conf	S1P1 agonist
CCN(CC(=O)Nc1cc(C)nn1-c1nc(C)cc(C)n1)Cc1ccccc1	1	1	0.16	0.041	.	195*	-2	1
Cn1c(SCC(=O)O)nnc1-c1ccc2ncccc2c1	-7	.	-0.36	.	4	117*	0	-6
COc1ccccc1NC(=O)c1c(NC(=O)c2ccco2)sc2c1CCC2	-11	3	0.43	0.27	18	14*	0	-3
Cc1ccc(S(=O)(=O)N(C)c2ccc(OCC(=O)Nc3cccc(-n4cnnn4)c3C)cc2)cc1	14	.	-0.42	.	8	-1	.	.
CC(=O)N(CCS(=O)(=O)c1ccc(Cl)cc1)Cc1cccs1	-1	.	-0.62	.	-7	0	.	.
COc1cc(/C=C(\C#N)C(=O)N2CCOCC2)ccc1OCc1ccccc1	-15	4	-0.19	0.015	0	1	.	.
Cc1nc2cc(NC(=O)NCc3ccco3)ccc2o1	-20	0	-0.0066	-0.047	1	20*	-2	3
Cc1ccc2c(c1)n([O-])c1c([n+]2=O)CCCC1	-13	1	.	0.8	.	2	.	.
O=C(Nc1cccc(Cl)c1N1CCCC1)c1cccc(-c2cc3ccccc3oc2=O)c1	-26	2	0.031	.	.	1	.	.
COc1cc(OC)c(NS(=O)(=O)c2ccc(Cl)c(C(=O)OC(C)C(=O)N3CCCC3)c2)cc1Cl (stereo not given)	-18	2	-2	-1.8	3	0	.	.
CCOC1CCc2c(C)nc(N)nc2S1 (stereo not given)	2	.	0.7	0.25	-2	24*	-2	0
CCc1cccc(CC)c1NC(=O)COC(=O)c1ccc2c(c1)S(=O)(=O)c1ccccc1C2=O	-21	6	-1.2	.	-2	12*	-1	0
NC(=O)C1CCN(C2CC(=O)N(Cc3cccs3)C2=O)CC1 (stereo not given)	3	2	.	1.4	.	28*	-2	6
CC12CCC(C(=O)NCc3ccccc3Cl)(CC1=O)C2(C)C (stereo not given)	4	0	0.16	1.4	2	1	.	.
CNC(=O)c1[nH]cnc1C(=O)N[C@@H](Cc1ccccc1)C(=O)OCc1ccccc1	-26	4	-2	.	-35	23*	56*	38*
CC(OC(=O)c1ccc2c(=O)n3c(nc2c1)CCCCC3)C(=O)Nc1ncc(Cl)cc1Cl (stereo not given)	-31	0	0.093	.	3	11*	-3	3
Cc1oc2c(O)c(O)ccc2c(=O)c1-c1cnn(-c2ccccc2)c1	-10	-1	-0.78	-0.11	.	1	.	.
CC1(C(=O)NCc2ccc(F)cc2)Oc2ccccc2NC1=O (stereo not given)	8	3	1	-0.79	-2	0	.	.
N#Cc1c(-c2ccccc2F)cc(C2CC2)nc1SCC(=O)c1cccs1	0	3	0.64	.	19	1	.	.
O=C(c1ccccc1)C1C(=O)c2ccccc2C1=O	-8	-1	.	.	-29	0	.	.
